# The campaign covered roughly 69,000 compounds. About 8,600 (12%) showed an effect of 50% or more. The list comes from a sample in which strong results are over-represented; it also holds similar structures and randomly drawn compounds.
# Test system: Plasmodium berghei
# Test: Screen against P. berghei liver stage (PbLuc), transformed with Luciferase, at 10uM
# Assay type: functional, HepG2
# Settings: tested at 10 uM
row,SMILES,INHIBITION
1,CC(C)CCNC(=O)c1ccc(Cl)c(NS(C)(=O)=O)c1,54.4%
2,CNC(=O)NCC(=O)Nc1ccccc1N1CCc2ccccc21,30.5%
3,Cc1ncc(C)c(N2CCC(Cc3ccc(Cl)cc3)(C(=O)O)CC2)n1,12.7%
4,COc1ccc(F)c(CN(CCCn2ccnc2)Cc2ccc(C)s2)c1,86.9%
5,Cc1cc(C)c2c(NCCC3(O)CCCC3)ncnc2n1,42.3%
6,COc1ccc(C(CNC(=O)Nc2cc(C)nn2C)N(C)C)cc1 (configuration not stated),9.383%
7,c1ccc(-c2cc(CNCCN3CCOCC3)c3nnnn3c2)cc1,5.11%
8,COCC1CCN(S(=O)(=O)c2ccc(C(=O)NCC(F)F)cc2)C1 (configuration not stated),10.6%
9,COc1ccc(Cl)cc1CN(CC(N)=O)C(C)C,-6.04%
10,CC(C)CCCC(C)NC(=O)c1ccc(OCC(N)=O)cc1 (configuration not stated),56.4%
11,O=C(Nc1ccc(F)cc1)N1C[C@@H]2C[C@H](C(=O)N3CCCC3)[C@H](C1)O2,7.67%
12,CN1C[C@@H]2COC[C@]2(C(=O)NCCc2cccs2)C1,34.6%
13,NC(=O)N1CCC2(CCN(C(=O)c3cccnc3)CC2)C1,86.5%
14,COC1COC2(CCN(C(=O)c3cocn3)CC2)C1 (configuration not stated),39.4%
15,CS(=O)(=O)N[C@@H]1CCN(Cc2nccs2)[C@H]1Cc1ccncc1,30.5%
16,Cc1cc(C)c(C(=O)NCCNc2ncnc3ccccc23)c(=O)[nH]1,-21.6%
17,COCc1nc(C(=O)N2CCCC2c2ccc(OC)cc2)cs1 (configuration not stated),46.2%
18,Cc1ccc(CN2C[C@@H]3C[C@H](C(=O)Nc4cccnc4)[C@H](C2)O3)cc1,64.9%
19,CN(C)C(=O)CN1CCN(C(=O)c2cnn(-c3ccccc3Cl)c2)CC1,-2.33%
20,Cc1ccc2cc(C(=O)N3CCN(C(=O)N(C)C)CC3)ccc2n1,70.3%
21,Cc1cc(O)cc(=O)n1CCCC(=O)Nc1n[nH]c2cc(Br)ccc12,3.93%
22,COc1ccc(C(O)CNC(=O)NCc2c(C)cc(C)[nH]c2=O)cc1 (configuration not stated),16.9%
23,N#Cc1cnc(N2CCC3(CC2)OCCO3)nc1N,1.61%
24,CN1CCCC[C@@H]2[C@H]1[C@@H](c1ccccc1)CCN2C(=O)c1ccncc1,-4.51%
25,Cc1ccccc1N1CC2(CCN(S(=O)(=O)c3cccs3)C2)CC1=O (configuration not stated),35.7%
26,CSc1ccccc1C(C(=O)O)N1CCN(Cc2ccccn2)CC1 (configuration not stated),33.5%
27,CC(=O)N1CCCCC1c1nc2c(c(NC3CCCC3)n1)CN(C)CC2 (configuration not stated),38.2%

# From ChEMBL document CHEMBL4513216, “Probing the Open Global Health Chemical Diversity Library for Multistage-Active Starting Points for Next-Generation Antimalarials” (ACS Infect Dis, 2020)
